The record followed here is PubChem BioAssay AID624405 (Broad Institute, 2012).

About 250 (13%) of roughly 1,900 compounds were called active. About 4% were inconclusive and are not listed.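 Rule for the calls: active = fitted curve reaches 40% rescue activity at or below the top valid dose, in every test run; inconclusive = test runs disagree, some active and some inactive; inactive = every run misses the threshold or moves the wrong way.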 Not all results are given here. Entries with a potency or affinity are not part of this list.

The nature of the test: suppressors of statin myotoxicity in myotubes, dose response, cell-based, C2C12 myotubes, ATP luminescence, cherry pick (AID 624405).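 Note: myotubes are challenged with simvastatin at 10 µM to lower ATP.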 Conditions: C2C12 myotubes + simvastatin, 48 h, scaled: DMSO wells 0, geranylgeraniol wells 100; series mostly up to 19.5 µM; rescue activity (ATP increase): at the top concentration.
`O=C(CSc1nnc(CNc2ccc(F)cc2)n1Cc1ccccc1)N1CCOCC1`: the “rescue activity (ATP increase)” value was -5.13% (inactive).

Consider `Cc1ccc(NC(=O)CCNS(=O)(=O)c2ccc3[nH]c(=O)oc3c2)cc1F`, for which the “rescue activity (ATP increase)” value was -26.9% (inactive).

Regarding `C[C@@H]1CN([C@H](C)CO)C(=O)c2cc(C#CC3CCCCC3)cnc2O[C@H]1CN(C)C(=O)C1CCCCC1`, the “rescue activity (ATP increase)” value is -2.93% (inactive).

Regarding `CCOC(=O)c1cccc(NC(=O)C2CCCO2)c1` (stereo unspecified), the “rescue activity (ATP increase)” value was 8.93% (inactive).

As for `Cc1ccc(C2C=C(c3ccccc3OC(F)F)Nc3ncnn32)cc1` (stereo unspecified), the “rescue activity (ATP increase)” value was 19.5% (inactive).

Turning to `CNC(=O)CC(=O)Nc1ccccc1C(=O)O`, the “rescue activity (ATP increase)” value is 13% (inactive).

Regarding `O=c1c2c3c(sc2nc2n1CCCS2)CCCC3`, the “rescue activity (ATP increase)” value is 44.9% (inactive).

As to `C=CCOC(=O)c1ccc(-n2cncn2)nc1`, the “rescue activity (ATP increase)” value is -9.68% (inactive).

With `CCC(C(=O)Nc1ccccc1-c1ccccc1)c1ccccc1` (stereo unspecified), the “rescue activity (ATP increase)” value is 1.13% (inactive).

In the case of `CCOCCc1nnc(NC(=O)C(CC)c2ccccc2)s1` (stereo unspecified), the “rescue activity (ATP increase)” value is -0.751% (inactive).

Regarding `C[C@@H]1CN([C@@H](C)CO)C(=O)Cc2cc(NS(=O)(=O)c3ccc(F)cc3)ccc2O[C@H]1CN(C)Cc1ccc(-c2ccccc2)cc1`, the “rescue activity (ATP increase)” value is 29.3% (inactive).

`COc1ccc(CN(C)C[C@@H]2Oc3ccc(NS(=O)(=O)c4ccc(C)cc4)cc3CC(=O)N([C@H](C)CO)C[C@H]2C)cc1`: the “rescue activity (ATP increase)” value is 16% (inactive).

For `COc1ccc(S(=O)(=O)Nc2ccc3c(c2)CC(=O)N([C@H](C)CO)C[C@@H](C)[C@H](CN(C)Cc2ccccc2)O3)cc1`, the “rescue activity (ATP increase)” value is 25.7% [at 21 µM] (inactive).

On to `Cc1ccc(S(=O)(=O)Nc2ccc3c(c2)CC(=O)N([C@@H](C)CO)C[C@@H](C)[C@H](CN(C)Cc2ccc(Oc4ccccc4)cc2)O3)cc1`, for which the “rescue activity (ATP increase)” value was 22.7% (inactive).

Take `C[C@@H]1CN([C@H](C)CO)C(=O)Cc2cc(NS(=O)(=O)c3cccs3)ccc2O[C@@H]1CN(C)Cc1ccc(-c2ccccc2)cc1`: the “rescue activity (ATP increase)” value is 40.7% (inactive).

As to `COc1ccc(CN(C)C[C@H]2Oc3ccc(NS(=O)(=O)c4ccccc4)cc3CC(=O)N([C@@H](C)CO)C[C@@H]2C)cc1`, the “rescue activity (ATP increase)” value was 22.6% [at 21 µM] (inactive).

Take `Cc1ccc(S(=O)(=O)Nc2ccc3c(c2)CC(=O)N([C@H](C)CO)C[C@@H](C)[C@H](CN(C)Cc2ccc(-c4ccccc4)cc2)O3)cc1`: the “rescue activity (ATP increase)” value is 12.2% (inactive).

In the case of `C[C@H]1CN([C@@H](C)CO)C(=O)Cc2cc(NS(=O)(=O)c3cn(C)cn3)ccc2O[C@@H]1CN(C)Cc1ccc(-c2ccccc2)cc1`, the “rescue activity (ATP increase)” value was 36.4% (inactive).

`COc1ccc(CN(C)C[C@H]2Oc3ccc(NS(=O)(=O)c4ccc(F)cc4)cc3CC(=O)N([C@@H](C)CO)C[C@@H]2C)cc1`: the “rescue activity (ATP increase)” value is 30% [at 21 µM] (inactive).

Regarding `COC(=O)CCC(=O)Nc1sc(C)c(C)c1C(N)=O`, the “rescue activity (ATP increase)” value is -8.03% (inactive).

Take `C[C@@H]1CCCCO[C@@H](CN(C)C(=O)C2CCCCC2)[C@H](C)CN([C@@H](C)CO)C(=O)c2cc(NS(=O)(=O)c3ccccc3)ccc2O1`: the “rescue activity (ATP increase)” value is 32.1% (inactive).

With `COc1ccc(CN2[C@@H]3CNc4ccccc4[C@@H]3[C@@H]2CO)cc1`, the “rescue activity (ATP increase)” value is 3.24% (inactive).

Take `C[C@@H]1CCCCO[C@H](CN(C)C(=O)NC2CCCCC2)[C@H](C)CN([C@@H](C)CO)C(=O)c2cc(NC(=O)Nc3cccc4ccccc34)ccc2O1`: the “rescue activity (ATP increase)” value was 2.49% (inactive).

Take `C[C@H](CO)N1C[C@H](C)[C@@H](CN(C)Cc2ccc(Oc3ccccc3)cc2)Oc2ccc(NC(=O)Cc3cn(C)c4ccccc34)cc2CC1=O`: the “rescue activity (ATP increase)” value was 22.8% (inactive).

On to `O=C(OCC(=O)N1CCOCC1)c1ccccc1SCC(=O)N1CCCC1`, for which the “rescue activity (ATP increase)” value was -12.9% (inactive).

For `C[C@H](CO)N1C[C@H](C)[C@@H](CN(C)Cc2ccc(C(F)(F)F)cc2)Oc2ccc(NS(=O)(=O)c3cccs3)cc2CC1=O`, the “rescue activity (ATP increase)” value was 17% [at 21 µM] (inactive).

On to `CC(=O)N1CCN(c2nnnn2-c2ccccc2)CC1`, for which the “rescue activity (ATP increase)” value was -24.2% (inactive).

For `COCc1cc(C)nc(N2CCN(Cc3ccccc3)CC2)c1C#N`, the “rescue activity (ATP increase)” value was -6.29% (inactive).

For the compound `COc1ccc(S(=O)(=O)Nc2ccc3c(c2)C(=O)N([C@@H](C)CO)C[C@@H](C)[C@H](CN(C)C(=O)c2ccccc2)OCCCC[C@@H](C)O3)cc1`, the “rescue activity (ATP increase)” value was 32.4% (inactive).

On to `COc1ccc2[nH]c(=O)c(CNc3ccc(C)c(C)c3)cc2c1`, for which the “rescue activity (ATP increase)” value is 35.4% (inactive).

`COc1ccc2[nH]c(=O)c(CN(CCc3ccccc3)C(C)=O)cc2c1`: the “rescue activity (ATP increase)” value is 4.66% (inactive).

For `CC(=O)N1C=CN(C(C)=O)C(c2cn(C)c3ccccc23)C1c1cn(C)c2ccccc12` (stereo unspecified), the “rescue activity (ATP increase)” value was 25.1% (inactive).

For the compound `Cc1cc(C)nc(NC(=NCCc2c[nH]c3ccccc23)NC(=O)c2ccco2)n1`, the “rescue activity (ATP increase)” value is -10.7% (inactive).

For `O=C(Cc1coc(-c2ccc(F)cc2)n1)Nc1ccccc1`, the “rescue activity (ATP increase)” value was -14.8% (inactive).

Turning to `CCCCCNC(=O)C1CC=CCC1C(=O)O` (stereo unspecified), the “rescue activity (ATP increase)” value was -14.6% (inactive).

For the compound `C[C@H]1CN([C@@H](C)CO)C(=O)Cc2cc(NC(=O)CCCCCC(=O)Nc3ccccc3N)ccc2O[C@@H]1CN(C)CC1CCCCC1`, the “rescue activity (ATP increase)” value is 7.32% [at 21 µM] (inactive).

As to `C[C@@H]1CN([C@H](C)CO)C(=O)Cc2cc(NC(=O)CCCCCC(=O)Nc3ccccc3N)ccc2O[C@H]1CN(C)CC1CCCCC1`, the “rescue activity (ATP increase)” value is 32.9% [at 16 µM] (inactive).

For the compound `COc1ccc(S(=O)(=O)N(C)C[C@@H]2OCCCC[C@H](C)Oc3ccc(NC(=O)Nc4ccc(C(F)(F)F)cc4)cc3C(=O)N([C@@H](C)CO)C[C@@H]2C)cc1`, the “rescue activity (ATP increase)” value was -28.3% (inactive).

`OC[C@H]1[C@@H]2c3ccccc3NC[C@@H]2N1Cc1ccccc1Cl`: the “rescue activity (ATP increase)” value is -11.1% (inactive).

Consider `CCOc1ccccc1OCCOc1ccccc1CC`, for which the “rescue activity (ATP increase)” value was 83.2% (inactive).

For `COc1ccc(NC(=O)N(C)C[C@@H]2OCCCC[C@@H](C)Oc3ccc(NS(=O)(=O)c4c(C)noc4C)cc3C(=O)N([C@H](C)CO)C[C@H]2C)cc1`, the “rescue activity (ATP increase)” value is -2.69% (inactive).
